# Measured values as given in the supplement of paper PMC8728848.
# The sample as a whole holds a higher share of the strongest signals than the screen did.
# How the values were obtained:
# Test in all cases: glycan array binding signal (z-score within array); higher = stronger binding
# Conditions in all cases: glycan notation: IUPAC condensed, linker removed
# [1] = target: Fuc(a1-2)Gal(b1-3)GlcNAc(b1-2)Man(a1-3)[Fuc(a1-2)Gal(b1-3)GlcNAc(b1-2)Man(a1-6)]Man(b1-4)GlcNAc(b1-4)GlcNAc
# Outline: (§1)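 The binding signal is a Z-score computed within each array. Data were drawn from 3228 arrays in the Consortium for Functional Glycomics database, restricted to those with a known protein sequence. Scores were averaged over arrays of the same protein sequence at different concentrations or buffers, and over linkers, and negative values can be taken as non-binding.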
# [2] = target: Fuc(a1-2)Gal(b1-3)GlcNAc(b1-3)[Neu5Ac(a2-6)Gal(b1-4)GlcNAc(b1-6)]Gal(b1-4)Glc
# Outline: as §1
# [3] = target: Fuc(a1-2)Gal(b1-4)Fuc(a1-3)]GlcNAc(b1-2)Man(a1-3)[Fuc(a1-2)Gal(b1-4)[Fuc(a1-3)]GlcNAc(b1-2)Man(a1-6)]Man(b1-4)GlcNAc(b1-4)GlcNAc
# Outline: as §1
# [4] = target: Fuc(a1-2)Gal(b1-4)GlcNAc(b1-3)[Fuc(a1-2)Gal(b1-4)GlcNAc(b1-6)]GalNAc
# Outline: as §1
# [5] = target: Fuc(a1-2)[Gal(a1-3)]Gal(b1-4)[Fuc(a1-3)]GlcNAc
# Outline: as §1
# [6] = target: Fuc(a1-2)[GalNAc(a1-3)]Gal(b1-4)GlcNAc(b1-3)Gal(b1-4)GlcNAc
# Outline: as §1
# [7] = target: Fuc(a1-2)[GalNAc(a1-3)]Gal(b1-4)GlcNAc(b1-3)[Fuc(a1-2)[GalNAc(a1-3)]Gal(b1-4)GlcNAc(b1-6)]GalNAc
# Outline: as §1
# [8] = target: Fuc(a1-2)[GalNAc(a1-3)]Gal(b1-4)[Fuc(a1-3)]GlcNAc(b1-3)GalNAc
# Outline: as §1
# [9] = target: Fuc(a1-2)[GalNAc(a1-4)]Gal(b1-4)GlcNAc
# Outline: as §1
# [10] = target: Fuc(a1-3)[Gal(b1-4)]GlcNAc(b1-2)Man(a1-3)[Fuc(a1-3)[Gal(b1-4)]GlcNAc(b1-2)Man(a1-6)]Man(b1-4)GlcNAc(b1-4)[Fuc(a1-6)]GlcNAc
# Outline: as §1
# [11] = target: Fuc(a1-3)[Gal(b1-4)]GlcNAc(b1-3)Gal(b1-4)[Fuc(a1-3)]GlcNAc
# Outline: as §1
# [12] = target: Gal(a1-3)Gal(b1-3)GlcNAc(b1-3)GalNAc
# Outline: as §1
# [13] = target: Gal(b1-3)GlcNAc(a1-3)Gal(b1-4)GlcNAc
# Outline: as §1
# [14] = target: Gal(b1-3)GlcNAc(b1-6)[Gal(b1-3)]GalNAc
# Outline: as §1
# [15] = target: Gal(b1-3)[Fuc(a1-4)]GlcNAc(b1-2)Man(a1-3)[Gal(b1-3)[Fuc(a1-4)]GlcNAc(b1-2)Man(a1-6)]Man(b1-4)GlcNAc(b1-4)[Fuc(a1-6)]GlcNAc
# Outline: as §1
# [16] = target: Gal(b1-4)GlcNAc(b1-2)Man(a1-3)[GlcNAc(b1-4)][Gal(b1-4)GlcNAc(b1-2)Man(a1-6)]Man(b1-4)GlcNAc(b1-4)GlcNAc
# Outline: as §1
# [17] = target: Gal(b1-4)GlcNAc(b1-3)Gal(b1-4)GlcNAc(b1-2)Man(a1-3)[Gal(b1-4)GlcNAc(b1-3)Gal(b1-4)GlcNAc(b1-2)Man(a1-6)]Man(b1-4)GlcNAc(b1-4)GlcNAc
# Outline: as §1
# [18] = target: Gal(b1-4)GlcNAc(b1-3)Gal(b1-4)GlcNAc(b1-3)GalNAc
# Outline: as §1
# [19] = target: Gal(b1-4)GlcNAc(b1-3)Gal(b1-4)GlcNAc(b1-3)[Gal(b1-4)GlcNAc(b1-3)Gal(b1-4)GlcNAc(b1-6)]GalNAc
# Outline: as §1
# [20] = target: Gal3S(b1-3)[Fuc(a1-4)]GlcNAc
# Outline: as §1
# Gal3S(b1-4)Glc = target: Gal3S(b1-4)Glc
# Outline: as §1
# Gal3S4S(b1-4)GlcNAc = target: Gal3S4S(b1-4)GlcNAc
# Outline: as §1
# Gal6S(b1-4)GlcNAc6S = target: Gal6S(b1-4)GlcNAc6S
# Outline: as §1
# GalNAc(a1-3)GalNAc = target: GalNAc(a1-3)GalNAc
# Outline: as §1
# [21] = target: GalNAc(a1-3)GalNAc(b1-3)Gal(a1-4)Gal(b1-4)Glc
# Outline: as §1
# GalNAc(b1-3)Gal = target: GalNAc(b1-3)Gal
# Outline: as §1
# GalNAc3S(b1-4)GlcNAc = target: GalNAc3S(b1-4)GlcNAc
# Outline: as §1
# [22] = target: GlcNAc(b1-3)Gal(b1-4)GlcNAc(b1-2)Man(a1-3)[GlcNAc(b1-3)Gal(b1-4)GlcNAc(b1-2)Man(a1-6)]Man(b1-4)GlcNAc(b1-4)GlcNAc
# Outline: as §1
# [23] = target: GlcNAc(b1-3)Gal(b1-4)GlcNAc(b1-3)Gal(b1-4)GlcNAc(b1-3)Gal(b1-4)GlcNAc(b1-2)Man(a1-3)[GlcNAc(b1-3)Gal(b1-4)GlcNAc(b1-3)Gal(b1-4)GlcNAc(b1-3)Gal(b1-4)GlcNAc(b1-2)Man(a1-6)]Man(b1-4)GlcNAc(b1-4)[Fuc(a1-6)]GlcNAc
# Outline: as §1
# [24] = target: GlcNAc(b1-3)Gal(b1-4)GlcNAc(b1-6)[GlcNAc(b1-3)Gal(b1-3)]GalNAc
# Outline: as §1
# [25] = target: GlcNAc(b1-3)[GlcNAc(b1-4)][GlcNAc(b1-6)]GlcNAc
# Outline: as §1
# [26] = target: GlcNAc(b1-4)GlcNAc(b1-4)GlcNAc(b1-4)GlcNAc(b1-4)GlcNAc
# Outline: as §1
# [27] = target: GlcNAc(b1-4)GlcNAc(b1-4)GlcNAc(b1-4)GlcNAc(b1-4)GlcNAc(b1-4)GlcNAc
# Outline: as §1
# [28] = target: Man(a1-3)[Man(a1-6)]Man(a1-6)[Man(a1-2)Man(a1-3)]Man(b1-4)GlcNAc(b1-4)GlcNAc
# Outline: as §1
# [29] = target: Man(a1-3)[Man(a1-6)]Man(b1-4)GlcNAc(b1-4)[Fuc(a1-6)]GlcNAc
# Outline: as §1
# MurNAc(b1-4)GlcNAc = target: MurNAc(b1-4)GlcNAc
# Outline: as §1
# [30] = target: Neu5Ac(a2-3)Gal(b1-3)GalNAc(b1-4)[Neu5Ac(a2-8)Neu5Ac(a2-3)]Gal(b1-4)Glc
# Outline: as §1
# [31] = target: Neu5Ac(a2-3)Gal(b1-3)GlcNAc(b1-3)Gal(b1-3)GlcNAc
# Outline: as §1
# [32] = target: Neu5Ac(a2-3)Gal(b1-4)GlcNAc(b1-3)Gal(b1-3)GlcNAc
# Outline: as §1
# [33] = target: Neu5Ac(a2-3)Gal(b1-4)GlcNAc(b1-3)Gal(b1-4)GlcNAc(b1-2)Man(a1-3)[Neu5Ac(a2-3)Gal(b1-4)GlcNAc(b1-3)Gal(b1-4)GlcNAc(b1-2)Man(a1-6)]Man(b1-4)GlcNAc(b1-4)GlcNAc
# Outline: as §1
# [34] = target: Neu5Ac(a2-3)Gal(b1-4)GlcNAc(b1-3)Gal(b1-4)GlcNAc(b1-3)Gal(b1-4)GlcNAc(b1-2)Man(a1-3)[Neu5Ac(a2-3)Gal(b1-4)GlcNAc(b1-3)Gal(b1-4)GlcNAc(b1-3)Gal(b1-4)GlcNAc(b1-2)Man(a1-6)]GalNAc
# Outline: as §1
# [35] = target: Neu5Ac(a2-3)[GalNAc(b1-4)]Gal(b1-4)GlcNAc
# Outline: as §1
# [36] = target: Neu5Ac(a2-3)[Neu5Ac(a2-6)]GalNAc
# Outline: as §1
# [37] = target: Neu5Ac(a2-6)Gal(b1-4)GlcNAc
# Outline: as §1
# [38] = target: Neu5Ac(a2-6)Gal(b1-4)GlcNAc(b1-3)Gal(b1-4)GlcNAc(b1-3)[Neu5Ac(a2-6)Gal(b1-4)GlcNAc(b1-3)Gal(b1-4)GlcNAc(b1-6)]GalNAc
# Outline: as §1
# Neu5Ac(a2-6)GalNAc = target: Neu5Ac(a2-6)GalNAc
# Outline: as §1
# [39] = target: Neu5Ac(a2-8)Neu5Ac(a2-3)Gal(b1-3)GalNAc(b1-4)[Neu5Ac(a2-3)]Gal(b1-4)Glc
# Outline: as §1
# [40] = target: Neu5Ac(a2-8)Neu5Ac(a2-8)Neu5Ac(a2-3)[Gal(b1-3)GalNAc(b1-4)]Gal(b1-4)Glc
# Outline: as §1
# [41] = target: Neu5Ac(a2-8)Neu5Ac(a2-8)Neu5Ac(a2-3)[GalNAc(b1-4)]Gal(b1-4)Glc
# Outline: as §1
# Neu5Ac(b2-6)GalNAc = target: Neu5Ac(b2-6)GalNAc
# Outline: as §1
# [42] = target: Neu5Ac9Ac(a2-3)Gal(b1-3)GlcNAc
# Outline: as §1
# [43] = target: Neu5Gc(a2-3)Gal(b1-4)GlcNAc(b1-3)Gal(b1-4)GlcNAc(b1-2)Man(a1-3)[Neu5Gc(a2-3)Gal(b1-4)GlcNAc(b1-3)Gal(b1-4)GlcNAc(b1-2)Man(a1-6)]Man(b1-4)GlcNAc(b1-4)GlcNAc
# Outline: as §1
# [44] = target: Neu5Gc(a2-3)Gal(b1-4)[Fuc(a1-3)]GlcNAc
# Outline: as §1
# [45] = target: Neu5Gc(a2-8)Neu5Gc(a2-3)Gal(b1-4)GlcNAc(b1-3)Gal(b1-4)GlcNAc
# Outline: as §1
binder,measurement,setting,value
LFA (Limax flavus) (protein) MSVLFLAASFLLLASFELVAAQGCPRQDPGDWIVIQRRLNADVNFYRGWADYKHGFGDLRCNFWLGNEKIHQLTSHGRYKLRVEFTFNNKSYFAEYSTFKILGEADKYKLQVGGYSGNAGDALTFHNGMAFSTNDRDNDADSIDCAKVYHGAWWYKTCHESNLNGKWGSKKYGEGLNWKAKTTFTATATSSLLKIKALK,glycan array binding signal (z-score),[1],0.702
same,glycan array binding signal (z-score),[2],-0.319
same,glycan array binding signal (z-score),[3],1.54
same,glycan array binding signal (z-score),[4],-0.186
same,glycan array binding signal (z-score),[5],-0.137
same,glycan array binding signal (z-score),[6],-0.192
same,glycan array binding signal (z-score),[7],-0.241
same,glycan array binding signal (z-score),[8],-0.214
same,glycan array binding signal (z-score),[9],3.52
same,glycan array binding signal (z-score),[10],-0.15
same,glycan array binding signal (z-score),[11],-0.217
same,glycan array binding signal (z-score),[12],0.016
same,glycan array binding signal (z-score),[13],-0.103
same,glycan array binding signal (z-score),[14],-0.21
same,glycan array binding signal (z-score),[15],0.669
same,glycan array binding signal (z-score),[16],0.181
same,glycan array binding signal (z-score),[17],2.97
same,glycan array binding signal (z-score),[18],2.68
same,glycan array binding signal (z-score),[19],2.39
same,glycan array binding signal (z-score),[20],-0.306
same,glycan array binding signal (z-score),Gal3S(b1-4)Glc,-0.271
same,glycan array binding signal (z-score),Gal3S4S(b1-4)GlcNAc,-0.218
same,glycan array binding signal (z-score),Gal6S(b1-4)GlcNAc6S,-0.066
same,glycan array binding signal (z-score),GalNAc(a1-3)GalNAc,3.66
same,glycan array binding signal (z-score),[21],13.1
same,glycan array binding signal (z-score),GalNAc(b1-3)Gal,-0.195
same,glycan array binding signal (z-score),GalNAc3S(b1-4)GlcNAc,-0.277
same,glycan array binding signal (z-score),[22],-0.217
same,glycan array binding signal (z-score),[23],0.314
same,glycan array binding signal (z-score),[24],-0.285
same,glycan array binding signal (z-score),[25],-0.405
same,glycan array binding signal (z-score),[26],2.87
same,glycan array binding signal (z-score),[27],5.81
same,glycan array binding signal (z-score),[28],3.26
same,glycan array binding signal (z-score),[29],0.24
same,glycan array binding signal (z-score),MurNAc(b1-4)GlcNAc,-0.363
same,glycan array binding signal (z-score),[30],-0.184
same,glycan array binding signal (z-score),[31],-0.139
same,glycan array binding signal (z-score),[32],-0.206
same,glycan array binding signal (z-score),[33],2.77
same,glycan array binding signal (z-score),[34],4.29
same,glycan array binding signal (z-score),[35],0.019
same,glycan array binding signal (z-score),[36],1.01
same,glycan array binding signal (z-score),[37],-0.176
same,glycan array binding signal (z-score),[38],2.5
same,glycan array binding signal (z-score),Neu5Ac(a2-6)GalNAc,-0.345
same,glycan array binding signal (z-score),[39],-0.229
same,glycan array binding signal (z-score),[40],-0.353
same,glycan array binding signal (z-score),[41],0.236
same,glycan array binding signal (z-score),Neu5Ac(b2-6)GalNAc,-0.284
same,glycan array binding signal (z-score),[42],-0.339
same,glycan array binding signal (z-score),[43],-0.166
same,glycan array binding signal (z-score),[44],-0.306
same,glycan array binding signal (z-score),[45],-0.237
